Measurements: PubChem BioAssay (Tox21)
Records with an inconclusive call do not appear. A call without a number means that no potency is given here. The source made the active and inactive calls. Unless noted, calls come from the whole dose curve; as a rule, active = well fitted curve in the direction sought with a large enough effect in the repeat runs; inconclusive = weak or mixed curves; inactive = no such curve, though single readings can be large; an effect the other way counts as inactive or inconclusive.

Experiments:
[1] = qHTS assay to identify aromatase inhibitors - cell viability counter screen (AID 743084);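 note: cells stimulated with testosterone during compound exposure; nearly all actives have a fitted effect of over 55% in size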; note: potency is the fitted concentration of half-maximal effect
[2] = target: Aryl hydrocarbon receptor (Homo sapiens) (UniProt P35869); assay: qHTS assay to identify small molecule that activate the aryl hydrocarbon receptor (AhR) signaling pathway (AID 743085); note: nearly all actives have a fitted effect of over 15% in size; note: potency is the fitted concentration of half-maximal effect;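 for activation: HG2L7.5c1 human HepG2 liver cells with stably integrated DRE-driven firefly reporter; series mostly up to about 70 µM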
Summary of the method: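 Cell line HG2L7.5c1 (human hepatoma, 20× DRE-luc). Plated, 5 h 37C, compound/DMSO added, 24 h 37C. CellTiter-Fluor 30 min 37C → fluorescence; then ONE-Glo 30 min RT → luminescence.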

[3] = qHTS assay to identify small molecule that activate the aryl hydrocarbon receptor (AhR) signaling pathway - cell viability counter screen (AID 743086);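 note: HepG2 liver cells carrying the AhR DRE luciferase reporter; series mostly up to about 70 µM; nearly all actives have a fitted effect of over 45% in size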
Summary of the method: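 HepG2-AhR-luc (HG2L7.5c1) cells, 4000/well, treated 24 h at 37 C with compound; viability measured as CellTiter-Fluor fluorescence after 30 min in the same wells as the luciferase read.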

[4] = target: Peroxisome proliferator-activated receptor gamma (Homo sapiens) (UniProt P37231); assay: qHTS assay to identify small molecule agonists of the peroxisome proliferator-activated receptor gamma (PPARg) signaling pathway (AID 743094; active = well fitted activation curve with a large enough effect in the signal ratio in the repeat runs, not every such curve was filed as active; the % refers to the signal ratio)
Summary of the method: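 Following 5 h plating at 37C, PPARg-bla HEK293H cells receive compound or DMSO for 17 h; fluorescence intensity is recorded after LiveBLAzer B/G loading for 1 h at room temperature.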

[5] = qHTS assay to identify small molecule antagonists of the peroxisome proliferator-activated receptor gamma (PPARg) signaling pathway - cell viability counter screen (AID 743194); details: Potency: co-treated with 50 nM rosiglitazone; note: nearly all actives have a fitted effect of over 55% in size; note: potency is the fitted concentration of half-maximal effect
Summary of the method: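 Cytotoxicity counter screen in PPARg-bla HEK293H cells, same wells as reporter assay. Compounds plus 50 nM rosiglitazone (final) for 17 h at 37 C, then viability read by CellTiter-Glo luminescence.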

[6] = qHTS assay for small molecule agonists of the antioxidant response element (ARE) signaling pathway (AID 743202; active = well fitted activation curve with a large enough effect in the signal ratio in the repeat runs, not every such curve was filed as active; the % refers to the signal ratio; note: potency is the fitted concentration of half-maximal effect)
Summary of the method: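 ARE-bla HepG2 cells (beta-lactamase reporter under the antioxidant response element), plated 5 hours, then exposed to compounds 16 hours at 37 C. LiveBLAzer B/G FRET substrate added for 2 hours at room temperature; fluorescence intensity read.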

[7] = qHTS assay for small molecule agonists of the antioxidant response element (ARE) signaling pathway - cell viability counter screen (AID 743203; calls by dose curve; note: nearly all actives have a fitted effect of over 55% in size; note: potency is the fitted concentration of half-maximal effect)
Summary of the method: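 Compounds in DMSO were pinned onto ARE-bla HepG2 cells plated 5 hrs earlier at 2,000 cells/well. Sixteen hours later at 37C/5% CO2, CellTiter-Glo was added and luminescence measured after 30 min at room temperature.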

[8] = qHTS assay for small molecule activators of the heat shock response signaling pathway - cell viability counter screen (AID 743209); note: nearly all actives have a fitted effect of over 50% in size; note: potency is the fitted concentration of half-maximal effect
Summary of the method: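 Counter screen for cytotoxicity in HeLa HSE-bla reporter cells. Treatment was 5 h at 37 C; viability was detected by luminescent ATP assay (CellTiter-Glo) in the same wells as the beta-lactamase read.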

[9] = qHTS assay for small molecule activators of the heat shock response signaling pathway (AID 743210; active = well fitted activation curve with a large enough effect in the signal ratio in the repeat runs, with a control signal flat, not every such curve was filed as active; the % refers to the signal ratio; note: series mostly up to about 63 µM)
Summary of the method: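 HSE-bla HeLa cells (beta-lactamase reporter under heat shock response elements), plated overnight, then exposed to compounds 5 h at 37 C; LiveBLAzer B/G FRET substrate added, 2.5 h at room temperature, fluorescence intensity read.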

[10] = target: Peroxisome proliferator-activated receptor gamma (Homo sapiens) (UniProt P37231); assay: qHTS assay to identify small molecule antagonists of the peroxisome proliferator-activated receptor gamma (PPARg) signaling pathway (AID 743191; calls by dose curve; note: series mostly up to about 63 µM; nearly all actives have a fitted effect of over 30% in size)
Summary of the method: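 GeneBLAzer PPARg UAS-bla HEK293H cells, 5 h post-plating, exposed to compounds 17 h at 37C. LiveBLAzer B/G FRET substrate added for 1 h at room temperature; beta-lactamase reporter read by fluorescence intensity.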

Chain of Aryl hydrocarbon receptor (Homo sapiens) (P35869 whole entry, looked up): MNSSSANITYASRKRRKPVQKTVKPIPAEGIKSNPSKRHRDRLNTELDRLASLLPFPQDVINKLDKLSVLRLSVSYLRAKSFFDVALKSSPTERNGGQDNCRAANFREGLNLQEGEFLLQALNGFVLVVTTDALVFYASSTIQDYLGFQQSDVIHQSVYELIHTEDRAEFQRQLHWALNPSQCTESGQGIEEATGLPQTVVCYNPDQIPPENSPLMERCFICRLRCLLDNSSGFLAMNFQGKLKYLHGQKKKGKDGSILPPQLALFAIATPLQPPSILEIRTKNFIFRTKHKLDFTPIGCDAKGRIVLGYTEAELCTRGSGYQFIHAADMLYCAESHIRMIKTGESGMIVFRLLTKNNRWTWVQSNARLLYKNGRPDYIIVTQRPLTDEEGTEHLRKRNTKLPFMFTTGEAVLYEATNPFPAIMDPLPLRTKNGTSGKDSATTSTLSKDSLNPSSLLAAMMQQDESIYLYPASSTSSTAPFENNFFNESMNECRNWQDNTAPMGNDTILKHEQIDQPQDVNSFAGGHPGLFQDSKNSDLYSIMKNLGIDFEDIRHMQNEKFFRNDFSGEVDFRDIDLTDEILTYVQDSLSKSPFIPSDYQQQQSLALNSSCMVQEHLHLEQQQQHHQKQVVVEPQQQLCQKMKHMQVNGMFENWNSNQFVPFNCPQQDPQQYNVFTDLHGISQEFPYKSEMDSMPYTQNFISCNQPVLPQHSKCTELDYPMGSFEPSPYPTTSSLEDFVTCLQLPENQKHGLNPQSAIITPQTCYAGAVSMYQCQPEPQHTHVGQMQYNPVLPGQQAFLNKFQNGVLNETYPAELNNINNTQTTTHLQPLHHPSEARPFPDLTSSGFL
Chain of Peroxisome proliferator-activated receptor gamma (Homo sapiens) (P37231 whole entry, looked up): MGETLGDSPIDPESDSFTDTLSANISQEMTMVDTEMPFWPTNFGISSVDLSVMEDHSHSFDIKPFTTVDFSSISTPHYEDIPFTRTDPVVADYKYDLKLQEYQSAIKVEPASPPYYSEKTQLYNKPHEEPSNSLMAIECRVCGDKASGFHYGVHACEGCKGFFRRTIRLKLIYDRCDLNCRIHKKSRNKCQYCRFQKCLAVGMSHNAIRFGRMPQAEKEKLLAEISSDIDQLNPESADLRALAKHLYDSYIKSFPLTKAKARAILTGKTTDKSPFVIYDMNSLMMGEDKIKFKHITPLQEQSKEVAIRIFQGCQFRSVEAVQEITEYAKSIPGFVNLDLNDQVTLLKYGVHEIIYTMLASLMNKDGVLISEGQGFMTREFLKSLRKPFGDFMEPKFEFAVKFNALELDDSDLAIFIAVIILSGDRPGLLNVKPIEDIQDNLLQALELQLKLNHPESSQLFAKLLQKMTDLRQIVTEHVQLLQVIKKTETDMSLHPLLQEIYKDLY

Row | SMILES | Potency [1] | Potency [2] | Potency [3] | Potency [4] | Potency [5] | Potency [6] | Potency [7] | Potency [8] | outcome [9] | Potency [10]
1 | c1ccc(C2CC2)c(OCC2=NCCN2)c1 | inactive | inactive | inactive | inactive | inactive | inactive | inactive | inactive | inactive | –
2 | N#CCc1ccccc1 | inactive | inactive | inactive | inactive | inactive | – | inactive | inactive | – | inactive
3 | C=CCCl | inactive | inactive | inactive | inactive | inactive | inactive | inactive | inactive | inactive | –
4 | CCOC(=O)C(Cl)C(C)=O (centres undefined) | inactive | inactive | inactive | inactive | inactive | inactive | inactive | inactive | inactive | –
5 | Cn1sc(Cl)cc1=O | inactive | inactive | inactive | inactive | – | – | inactive | inactive | – | inactive
6 | ClCCCCBr | inactive | inactive | inactive | inactive | inactive | inactive | inactive | inactive | inactive | –
7 | Nc1nc(N)nc(N)n1 | inactive | inactive | inactive | inactive | inactive | inactive | inactive | inactive | inactive | inactive
8 | COC(=O)C(C)N(C(=O)Cc1ccccc1)c1c(C)cccc1C (centres undefined) | inactive | inactive | inactive | inactive | – | – | inactive | inactive | inactive | inactive
9 | CC1C(=O)C[C@]2(C(C)C)C[C@H]12 (some centres undefined) | inactive | inactive | inactive | inactive | inactive | inactive | inactive | inactive | inactive | inactive
10 | CC/C(=N\OC/C=C/Cl)C1=C(O)CC(C2CCOCC2)CC1=O (centres undefined) | inactive | inactive | inactive | inactive | inactive | inactive | inactive | inactive | inactive | –
11 | CC[C@H]1C[C@H]2[C@@H]3CCC4=CC(=O)CC[C@@H]4[C@H]3CC[C@]2(C)[C@H]1O | inactive | inactive | inactive | inactive | inactive | 29.8 µM (active) | inactive | inactive | inactive | –
12 | NS(=O)(=O)C(F)(F)C(F)(F)C(F)(F)C(F)(F)C(F)(F)C(F)(F)C(F)(F)C(F)(F)F | inactive | inactive | inactive | inactive | 43.6 µM (active) | – | 68.6 µM (active) | 49 µM (active) | – | –
13 | CCOP(=S)(OCC)Oc1cc(Cl)c(Br)cc1Cl | inactive | 9.69 µM (active) | inactive | inactive | – | inactive | inactive | inactive | inactive | inactive
14 | N#CCC#N | inactive | inactive | inactive | inactive | – | inactive | inactive | – | – | inactive
15 | BrCCCCBr | inactive | inactive | inactive | inactive | inactive | – | inactive | inactive | inactive | –
16 | CN1C(=O)NC(=O)C(C)(C2=CCCCC2)C1=O (centres undefined) | inactive | inactive | inactive | inactive | inactive | inactive | inactive | inactive | inactive | –
17 | ClC=C(Cl)Cl | inactive | inactive | inactive | inactive | inactive | inactive | inactive | inactive | inactive | inactive
18 | O=Cc1ccc2c(c1)OCO2 | inactive | inactive | inactive | inactive | inactive | inactive | inactive | inactive | – | –
19 | NC(=O)CI | inactive | inactive | inactive | inactive | – | inactive | inactive | inactive | inactive | inactive
20 | CC(O)(CS(=O)(=O)c1ccc(F)cc1)C(=O)Nc1ccc(C#N)c(C(F)(F)F)c1 (centres undefined) | inactive | inactive | inactive | inactive | inactive | – | – | inactive | inactive | inactive
21 | Cc1cc(=O)[nH]o1 | inactive | inactive | inactive | inactive | inactive | inactive | inactive | inactive | inactive | –
22 | Nc1nc(=S)[nH][nH]1 | inactive | inactive | inactive | inactive | inactive | inactive | inactive | inactive | inactive | –
23 | CCOS(C)(=O)=O | inactive | inactive | inactive | inactive | inactive | inactive | inactive | inactive | inactive | inactive
24 | CC(C)=CCOc1c2occc2cc2ccc(=O)oc12 | inactive | 3.76 µM (active) | inactive | inactive | inactive | – | inactive | inactive | inactive | inactive
25 | CCCCN=C=O | inactive | inactive | inactive | inactive | – | – | inactive | inactive | inactive | inactive
26 | CCCCCCCCOC(=O)c1ccc(C(=O)OCCCCCCCC)c(C(=O)OCCCCCCCC)c1 | inactive | inactive | inactive | inactive | inactive | – | inactive | inactive | – | –
27 | CCOP(=O)(OCC)SCCSCC | inactive | inactive | inactive | inactive | inactive | inactive | inactive | inactive | inactive | inactive

Row | SMILES | Potency [1] | Potency [2] | Potency [3] | Potency [4] | Potency [5] | Potency [6] | Potency [7] | Potency [8] | outcome [9] | Potency [10]
28 | CNC(C)Cc1ccccc1OC (centres undefined) | inactive | inactive | inactive | inactive | inactive | inactive | inactive | inactive | inactive | –
29 | C=CC(=O)OCC(C)C | inactive | inactive | inactive | inactive | inactive | inactive | inactive | inactive | – | –
30 | COC(C)(C)CCC[C@H](C)C/C=C/C(C)=C/C(=O)OC(C)C | inactive | inactive | inactive | inactive | – | – | – | – | – | –
31 | BrCC(Br)C1CCC(Br)C(Br)C1 (centres undefined) | inactive | inactive | inactive | inactive | – | – | inactive | inactive | inactive | inactive
32 | CC(C)(CCl)C(=O)Cl | inactive | inactive | inactive | inactive | inactive | inactive | inactive | inactive | – | inactive
33 | CCCN(CCC)c1c([N+](=O)[O-])cc(S(C)(=O)=O)cc1[N+](=O)[O-] | inactive | inactive | inactive | inactive | inactive | inactive | inactive | inactive | – | –
34 | CCCCOC(=O)c1ccccc1C(=O)OCc1ccccc1 | inactive | inactive | inactive | inactive | inactive | inactive | inactive | inactive | inactive | –
35 | O=S(=O)(Cl)c1ccccc1 | inactive | inactive | inactive | inactive | inactive | inactive | inactive | inactive | inactive | inactive
36 | O=C(O)COc1ccc(Cl)cc1 | inactive | inactive | inactive | inactive | inactive | – | inactive | inactive | inactive | –
37 | COC(=O)c1cncn1C(C)c1ccccc1 (centres undefined) | inactive | inactive | inactive | – | inactive | inactive | inactive | inactive | inactive | inactive
38 | COc1cc(CC(C)N)cc2c1OCO2 (centres undefined) | inactive | inactive | inactive | inactive | inactive | – | inactive | inactive | inactive | –
39 | NC(=O)C(Cl)(Cl)Cl | inactive | inactive | inactive | – | inactive | – | inactive | inactive | inactive | inactive
40 | C#CCOC(C(=O)OCCN(C)C)(c1ccccc1)c1ccccc1 | inactive | inactive | inactive | – | inactive | inactive | inactive | inactive | inactive | inactive
41 | CC(=O)NC1CCSC1=O (centres undefined) | inactive | inactive | inactive | inactive | – | inactive | inactive | inactive | inactive | –
42 | N#Cc1ccc(Cl)cc1 | inactive | inactive | inactive | inactive | – | inactive | inactive | inactive | inactive | –
43 | O=C(C(Cl)(Cl)Cl)C(Cl)(Cl)Cl | inactive | inactive | inactive | inactive | – | inactive | inactive | inactive | inactive | –
44 | CCOP(=O)(OCC)O/C(=C/Cl)c1ccc(Cl)cc1Cl | inactive | inactive | inactive | inactive | inactive | – | inactive | inactive | inactive | –
45 | CC(Cl)Cl | inactive | inactive | inactive | inactive | inactive | – | inactive | inactive | inactive | –
46 | ClP(Cl)(Cl)(Cl)Cl | inactive | inactive | inactive | – | inactive | inactive | inactive | inactive | inactive | inactive
47 | O=C1c2ccccc2C(=O)C1C(=O)C(c1ccccc1)c1ccccc1 | inactive | 29.8 µM (active) | inactive | inactive | – | – | inactive | inactive | inactive | –
48 | O=[N+]([O-])C(Br)(CO)CO | 61.1 µM (active) | inactive | inactive | inactive | – | – | inactive | inactive | inactive | –
49 | CCOc1ccc(C(C)(C)COCc2cccc(Oc3ccccc3)c2)cc1 | inactive | inactive | inactive | inactive | – | – | inactive | inactive | inactive | –
50 | COc1nn(C(=O)NS(=O)(=O)c2ccccc2OC(F)(F)F)c(=O)n1C | inactive | inactive | inactive | inactive | – | – | inactive | inactive | inactive | –
51 | II | inactive | inactive | inactive | inactive | – | inactive | inactive | inactive | inactive | –
52 | C=CC(=O)OC(C)(C)C | inactive | inactive | inactive | – | inactive | inactive | inactive | inactive | inactive | inactive
53 | CCCN(CC1CC1)c1c([N+](=O)[O-])cc(C(F)(F)F)cc1[N+](=O)[O-] | inactive | inactive | inactive | – | – | inactive | inactive | inactive | inactive | inactive
54 | Clc1ccc(C(OCCN2CCCCC2)c2ccccc2)cc1 (centres undefined) | inactive | inactive | inactive | inactive | inactive | – | – | – | inactive | –
